Vaccinia Venus: qHTS for Stage-Specific Inhibitors of Vaccinia Orthopoxvirus: Venus Reporter Primary qHTS. AID 720580, 2013. Vaccinia virus Venus reporter expression, fluorescence. Potency, µM (top dose mostly 36.5 µM), for inactives: at the highest dose activity change, negative = inhibition, hits mostly inhibitors. actives 0.46% (n = 330,000); calls by dose curve; tested in A549 cells; also: potency is read from the fitted curve at half-maximal effect; nearly all actives have a fitted effect of over 30% in size
Vaccinia mCherry: qHTS for Stage-Specific Inhibitors of Vaccinia Orthopoxvirus: mCherry Reporter Primary qHTS | Potency, µM (top dose mostly 36.5 µM), without a hit: at the top dose activity change, negative = inhibition, usual class: inhibitors | AID 720579, 2013 | Vaccinia virus mCherry reporter infection, fluorescence | actives 0.63% (n = 310,000); calls by dose curve; tested in A549 cells; also: potency is read from the fitted curve at half-maximal effect; nearly all actives have a fitted effect of over 35% in size
HCMV inh: qHTS Assay for inhibitors of the human cytomegalovirus (HCMV). HFF cells, HCMV-luciferase reporter, 72 h; active compounds read low. activity change, negative = inhibition, % at 57.5 µM. actives 4.5% (n = 410,000); in the data active = activity change below about -60%; inconclusive = no clear call, values can overlap the other calls; inactive = above about -39%
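Cell-based, HFFs, 1000 cells/well, 16 h 37C; cpds in DMSO + HCMV-luc, MOI 1 PFU/cell; 72 h 37C; OneGlo luminescence after 5 min RT; norm. to buffer vs Salinomycin 10uM.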
Lassa entry inh: qHTS for Inhibitors of binding or entry into cells for Lassa Virus; Lassa virus pseudotype entry inhibition, cell reporter; Potency, µM (doses to about 37.9 µM), inactives show at the highest dose activity change, negative = inhibition, hits mostly inhibitors; actives 1.2% (n = 300,000); calls by dose curve; tested in HEK293 cells; also: potency is read from the fitted curve at half-maximal effect; nearly all actives have a fitted effect of over 50% in size
MARV entry inh: qHTS for inhibitors of binding or entry into cells for Marburg Virus | Marburg virus pseudotyped entry inhibition, cell reporter | Potency, µM (series often up to 37.8 µM), for the others: at the highest dose activity change, negative = inhibition, actives largely listed as inhibitors | actives 1.8% (n = 300,000); calls by dose curve; tested in HEK293 cells; also: potency is read from the fitted curve at half-maximal effect
HCV inhibitor: qHTS Assay for Inhibitors of Hepatitis C Virus (HCV) | Huh7.5.1 HCVcc-Cre infection, luciferase reporter, 44 h | Potency, µM (top dose mostly 41.8 µM), inactives show top-dose activity change, negative = inhibition, hits mostly inhibitors | actives 3.4% (n = 340,000) | AID 651820, 2012; active = well fitted inhibition curve with a large enough effect; inconclusive = small, poorly fitted or top-dose-only effect, or another doubt; inactive = no such curve, though single readings can be large or run the other way; also: potency is read from the fitted curve at half-maximal effect
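Infectious HCV cell culture screen: compound-treated cells (1,000/well, pre-plated 4 h) are infected with HCVcc-Cre at roughly 0.5 moi and grown 44 h. Infection is quantified by luciferase signal after 15 min substrate incubation at room temperature.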
* hit, by the source's call; i = inactive; ? = inconclusive; / = no result given; [ ] = another dose, or the depositor's remark. In the library only some 7.8% were active in any assay of this set; here they are far more common. % is scaled to controls: 0 for no effect and ±100 for the full control effect.

SMILES	Vaccinia Venus	Vaccinia mCherry	HCMV inh	Lassa entry inh	MARV entry inh	HCV inhibitor
COC(=O)c1ccc(NS(=O)(=O)c2cc3c4c(c2)CCN4C(=O)CC3)cc1	-10%	-14%	-32	-1%	-14%[46.1 µM]	-8%
Oc1ccc(N=Nc2c(O)ccc3ccccc23)cc1	-26%	?	-9	?	?	14µM*
CCC[C@H]1[C@@H](NS(=O)(=O)c2ccc3ccccc3c2)CC[C@@]23CCCN2C(=O)CCC[C@@H]13	/	/	-14	/	/	/
c1ccc(CCNc2ccnc3cc4ccccc4cc23)cc1	?	?	-101*	/	?	6.3µM*
CCOC(=O)C1CCN(C(c2ccc(SC)cc2)c2c(O)cc(C)n(Cc3ccco3)c2=O)CC1 (stereo not given)	-9%	-16%	21	-28%[46.1 µM]	/	/
CC(=O)N1CCOc2ccc(S(=O)(=O)NCC3CCC(C(=O)Nc4ccc(C)cn4)CC3)cc21 (stereo not given)	-11%	-16%	-68*	?	?	?
CCOC(=O)c1c(NC(=O)C(NCCN(C)C)c2ccccc2)sc2c1CCCC2 (stereo not given)	-22%	?	-26	11µM*	?	0.89µM*
CCOc1cc(/C=C2\SC(=S)N(N3CCOCC3)C2=O)ccc1O	/	/	-8	/	/	12%
Cc1nn(C)c2c1NC(=O)CS2	8%	i	-27	/	/	/
Cc1nc(N)sc1C(=O)N/N=C/c1c[nH]c2ccccc12	0%	-29%	62	10%	2.9µM*	-22%
O=C(Nc1ccc(Br)cc1)c1cc(-c2ccc3c(c2)OCO3)on1	-8%	-9%	-60*	6%	13%[46.1 µM]	10%
O=C(NCCc1ccc(F)cc1)Nc1ccc([N+](=O)[O-])cc1	-19%	i	-14	28%[46.1 µM]	?	?
Nc1cc(S(=O)(=O)Nc2ccc(Cl)cc2)ccc1N1CCOCC1	-13%	?	-72*	?	?	?
CCc1ccc(N/C(SCc2cccc(F)c2)=C(/C#N)C(=O)NCc2ccco2)cc1	/	/	5	?	21µM*	18%
CCCN(C)CCCOc1cc2nc(N3CCCN(C)CC3)nc(NC3CCN(C)CC3)c2cc1OC	13µM*	?	/	/	/	/
CCCNC(=O)c1ccc(Cn2cc(-c3ccc(C)cc3)ncc2=O)cc1	/	/	8	/	/	/
COc1ccc(-c2noc(CCCCC(=O)N3CCN(c4cc(C)ccc4C)CC3)n2)cc1	?	?	-96*	/	/	?
CCCCn1cc(S(=O)(=O)c2ccc(OC)cc2)c(=O)c2cc(F)c(N3CCCC3)cc21	-5%	7%	-11	18%[46.1 µM]	/	/
Cc1cc(NC(=S)N(Cc2ccc(Cl)cc2)Cc2ccc(C(=O)O)cc2)ccc1Cl	/	/	-62*	/	/	0%
Cc1ccc(-c2cc3ncc(C(=O)c4cc(Cl)c(C)cc4O)cn3n2)cc1	-5%	-13%	6	7%[46.1 µM]	?	/
CC(C)C(C)NC(=O)COc1ccc(Sc2ccc(OCC(=O)NC(C)C(C)C)cc2)cc1 (stereo not given)	-11%	-26%	-88*	?	?	?
O=C(CCCn1c(=S)[nH]c2cc3c(cc2c1=O)OCO3)N1CCN(c2ccc(Cl)cc2)CC1	/	/	-86*	?	?	13µM*
COc1ccc(-c2csc(N(CCCN(C)C)C(=O)c3ccc(Br)cc3)n2)cc1	-11%	-5%	-62*	?	?	?
O=c1oc2ccccc2c(N2CCCC2)c1CN1CCCC1	-8%	-11%	28	1%	0%	-28%
Cc1ccc(-n2c(=O)c3c(cnn3C)n(CC(=O)Nc3cc(C)ccc3C)c2=O)cc1	-1%	2%	5	-20%[46.1 µM]	3%[46.1 µM]	/
SMILES	Vaccinia Venus	Vaccinia mCherry	HCMV inh	Lassa entry inh	MARV entry inh	HCV inhibitor
COC(=O)c1cc2oc3ccccc3c2n1Cc1ccc(C)cc1	-1%	-8%	-30	/	-7%[46.1 µM]	/
COc1ccc(N2C(N)=NC(N)=NC23CCCC3)cc1	?	/	-39	10%	?	12%
CCCCn1c(CN2CCN(c3cccc(Cl)c3)CC2)nc2c1c(=O)n(C)c(=O)n2C	/	/	-89*	-1%	?	?
CCN1CCN(c2cc(C)c3cc(NC(=O)c4cccnc4Cl)ccc3n2)CC1	/	/	34	-3%	?	?
COc1cccc(-c2nc3c(Nc4cccc(F)c4)nccc3[nH]2)c1F	/	/	-12	/	/	/
O=C(Nc1cccc(F)c1)c1ccc(Br)o1	-3%	-10%	-97*	4%	?	-10%[8.37 µM]
Cc1ccc2nc(N(CCCN(C)C)C(=O)c3ccc(Br)s3)sc2c1	-24%	-1%	0	?	?	10µM*
COc1ccc(CNC(=O)C(=O)NCC(c2cccnc2)N2CCN(c3ccccc3)CC2)cc1 (stereo not given)	?	?	?	11%[46.1 µM]	/	/
CCOC(=O)N1CCC(NC(=O)c2cnn(-c3ccc(C)cc3C)c2C2CCN(C(=O)OC(C)(C)C)CC2)CC1	-9%	-7%	12	5%[46.1 µM]	/	/
COC(=O)c1sc2cccc(F)c2c1S(=O)(=O)NCc1ccc(Cl)cc1	11%	-1%	-5	12%[46.1 µM]	/	/
CCOc1ccccc1NC(=O)CN1c2ccccc2S(=O)(=O)c2ccccc21	-8%	-16%	12	-5%[46.1 µM]	/	/
CCOc1cccc2sc(N(Cc3cccnc3)C(=O)c3ccco3)nc12	-13%	-25%	0	-17%[46.1 µM]	/	/
CN(C)C(=S)SSC(=S)N(C)C	-11%	-26%	-99*	/	/	2%
CC(Sc1nc2c([nH]c3ccccc32)c(=O)n1-c1ccccc1)c1ccccc1 (stereo not given)	-21%	-15%	-83*	?	/	/
C=CCn1c(SCC(=O)c2cc(C)n(C(C)COC)c2C)nc2sc(C)c(C)c2c1=O (stereo not given)	/	/	-5	9.2µM*	-10%	10µM*
O=C(Nc1ccc(CN2CCS(=O)(=O)CC2)cc1)c1ccc(F)cc1	/	/	26	/	/	-7%
COCCCNC(=O)c1cn(Cc2c(F)cccc2Cl)nn1	4%	2%	-90*	13%	-6%[46.1 µM]	-16%
c1ccc2c(c1)C(=NCC1CCCO1)NC2=NCC1CCCO1 (stereo not given)	-17%	-18%	-6	-10%	-1%	3%
Cc1ccc(-c2nc3cc(N)ccc3o2)cc1	/	/	173	?	?	-20%
Cc1cccc(Nc2nc(N)nc(CCl)n2)c1	?	?	-104*	?	?	3.2µM*
C=CS(=O)(=O)N(C(=C)C(=O)OC)S(C)(=O)=O	/	/	-81*	/	/	/
CCC[C@H](/C=C/C(=O)OC(C)(C)C)NC(=O)C(F)(F)F	/	/	17	/	/	/
CCCCN1C(=O)c2[nH]nc(-c3ccccc3O)c2C1c1ccc(OCc2ccccc2)cc1 (stereo not given)	-5%	-3%	-108*	?	?	/
CCOc1ccc(-c2cc3c(=O)n(CC(=O)NCc4ccccc4)ccn3n2)cc1	1%	-9%	54	3%[46.1 µM]	/	/

Bioassay records deposited in PubChem BioAssay by National Center for Advancing Translational Sciences (NCATS).
